# The list is not random: actives were taken first. Their share in the collection is about 5.4%.
# SMARCA2 activ = SMARCA2 (BRM) function activators, primary screen, cell-based, luminescence, high throughput; MG213 cells, MMTV-luciferase reporter, dexamethasone, overnight; activation, % at 9.1 µM; 1% of 370,000 active; in the data active means activation above about 7.8%;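 further: 0% = vehicle wells and 100% = reference activator wells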
# Exocytosis inh = LAMP-1 surface exposure blockers, TALL-104 cells – cell-based, flow cytometry, MLPCN library, primary screen. TALL-104 LAMP-1 surface exposure; cells stimulated with thapsigargin and PMA. inhibition, % at 10 µM. 0.66% of 360,000 active;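 active means inhibition above about 55%, limit read from the data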
# M18AAP inhibitor = PfM18AAP inhibitors, malaria aminopeptidase, primary screen, biochemical, QFRET, recombinant enzyme | AID 1822, 2009 | 1.2% of 290,000 active | M18 aspartyl aminopeptidase (Plasmodium falciparum 3D7) | inhibition, % at 7.35 µM | H-Glu-NHMec fluorogenic cleavage;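 active means inhibition above the campaign mean inhibition over all tested compounds plus 3 SD, cut at about 28% in these data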;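 further: 0% = plate median of test compound wells and 100% = 2 mM ZnCl2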
# JMJD2C inh = inhibitors of GASC-1 histone demethylase, primary screen, biochemical, fluorescence, DELFIA europium | Lysine-specific demethylase 4C (Homo sapiens), Q9H3R0 | inhibition, % at 2.35 µM | GST-JMJD2C(1-420) H3K9me3 demethylation | 0.069% of 330,000 active;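 active means more than half of a compound's replicate wells show inhibition beyond 50%, single wells judged on their own value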;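 further: signal counts dimethyl H3K9 product captured on neutravidin plate; 0% = median of DMSO wells and 100% = 0.3 times that DMSO median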
# Target sequence (Q9H3R0 1-420 limits assumed): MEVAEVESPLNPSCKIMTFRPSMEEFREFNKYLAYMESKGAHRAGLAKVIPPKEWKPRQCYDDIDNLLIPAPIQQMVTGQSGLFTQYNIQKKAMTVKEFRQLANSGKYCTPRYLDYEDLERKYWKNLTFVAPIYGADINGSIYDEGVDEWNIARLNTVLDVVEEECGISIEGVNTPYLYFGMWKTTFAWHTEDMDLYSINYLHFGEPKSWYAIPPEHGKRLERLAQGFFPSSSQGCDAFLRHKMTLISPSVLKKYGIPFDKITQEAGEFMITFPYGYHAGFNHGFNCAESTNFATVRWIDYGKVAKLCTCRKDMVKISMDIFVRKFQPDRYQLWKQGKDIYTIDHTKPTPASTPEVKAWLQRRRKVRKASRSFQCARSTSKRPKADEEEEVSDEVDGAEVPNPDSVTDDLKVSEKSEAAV
# beta cell repl = inducers of MIN6 beta-cell proliferation, primary screen, ATP luminescence, uHTS. MIN6 cells proliferation, ATPlite luminescence, 48 h; cells starved in 0.2% serum; 100% = growth in 10% serum. proliferation, % at 10 µM. 0.29% of 330,000 active;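 active means compounds whose signal lies at least 3.5 SD above the mean of all wells on their plate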;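 further: 0% = DMSO-treated cells in low-serum medium and 100% = 10% serum control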
# ALR inh = inhibitors of human ALR sulfhydryl oxidase, primary screen, biochemical, H2O2 detection, HRP-luminol luminescence, single point; FAD-linked sulfhydryl oxidase ALR (Homo sapiens), P55789; purified ALR, DTT oxidation; inhibition, % (concentration not given with the values); 3.8% of 290,000 active; AID 485317, 2010;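 active means mean replicate inhibition above about 79%, with every replicate also reaching it, limit read from the data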
# * = called active by the depositor; x = no result shown.
SMILES,SMARCA2 activ,Exocytosis inh,M18AAP inhibitor,JMJD2C inh,beta cell repl,ALR inh
Cc1ccc(S(=O)(=O)Nc2ccc(N3CCCCC3)cc2)cc1,-4,-1,0,11,-2,98*
CC(C(=O)NC1CCCC1)N(C(=O)c1snc(C(N)=O)c1N)c1ccc2c(c1)OCCO2 (configuration not stated),-4,-5,1,0,-3,96*
CCc1sc(NS(C)(=O)=O)nc1-c1ccccc1,1,3,2,-13,-1,98*
O=C(CSc1nnc(COc2ccc(Cl)cc2)n1Cc1ccco1)Nc1ccc(OCc2ccccc2)cc1,-2,x,x,x,x,x
COC(=O)[C@H](CC(C)C)N(CCCc1cn(Cc2ccccc2)nn1)S(=O)(=O)c1ccc(F)cc1Br,-1,x,x,x,x,x
CCN(C(=O)[C@H]1CC(=O)O[C@@H]1c1ccccc1)c1ccccc1,-4,x,x,x,x,x
CC1C(=O)C(C)C(c2ccccc2)N(N=O)C1c1ccccc1 (configuration not stated),-4,0,x,x,x,x
COc1ccc(-c2nc(CS(=O)(=O)CC(=O)NC3CCCCC3C)c(C)o2)cc1 (configuration not stated),-1,4,1,-4,1,23
O=C1CS/C(=N/N=C/c2ccco2)N1Cc1ccc(F)cc1,-4,-16,-8,3,0,90*
COc1ccc(-c2cn(Cc3ccc(C(N)=O)cc3)c(-c3ccncc3)n2)cc1,3,-4,x,0,-4,98*
Oc1ccc(-c2n[nH]c(=S)n2Cc2ccco2)cc1,-3,-2,19,29,-2,91*
C=CCCC(=O)N1CCC(C(=O)NC2CCCc3ccccc32)CC1 (configuration not stated),-2,x,x,x,x,x
CCOc1ccc(-n2c(N)c(C(=O)NCc3cccnc3)sc2=S)cc1,0,-1,4,-25,-1,5
O=C(c1cccnc1Cl)N1CCC(Oc2cccnc2)CC1,-3,x,x,x,x,x
Cc1ccc(NC(=O)CCCn2c(=S)[nH]c3ccsc3c2=O)cc1C,-2,-3,2,-1,2,84*
CCOc1ccc2[nH]cc(C(=O)N3CCN(C4CCCCC4)CC3)c(=O)c2c1,-3,1,7,2,0,-1
COc1cc(/C(C)=N/NC(=O)CN2CCN(S(=O)(=O)c3ccc(C)cc3)CC2)ccc1O,-2,-3,2,-106,-2,98*
CSc1ccc(NC(=O)Nc2ccc(C(=O)NCC(=O)O)cc2)cc1,1,3,1,2,3,98*
CC(C)(C)N(Cc1cn(CC2CCCCC2)nn1)S(=O)(=O)c1ccc(F)cc1Br,-6,x,x,x,x,x
Cc1ccccc1NS(=O)(=O)c1cc2c(cc1C)N(C)CCO2,-5,0,7,-2,2,98*
O=C(NNC(=O)c1cccs1)c1ccc(Br)o1,-2,-4,1,14,x,96*
C=CCN1[C@@H](CC(C)C)COc2cccc(N3CCCC3)c2S1(=O)=O,-4,x,x,x,x,x
Cc1n[nH]c(=S)n1/N=C/c1ccccc1,-2,-5,15,-5,0,97*
COC(=O)[C@]12CCCCC=C1N(Cc1ccc(OC)cc1)C(=O)[C@@H]2CC(=O)N1CCC(c2ccccc2)CC1,-2,x,x,x,x,x
C(=Nc1cccc2c(N=Cc3ccco3)cccc12)c1ccco1,x,103*,17,28,-5,3
SMILES,SMARCA2 activ,Exocytosis inh,M18AAP inhibitor,JMJD2C inh,beta cell repl,ALR inh
O=C(NC1CCCC1)c1ccc(COCC(F)(F)C(F)F)o1,x,-1,0,-1,-4,98*
CCc1ccc(-c2nc(CS(=O)CC(=O)O)c(C)o2)cc1 (configuration not stated),7,-2,17,0,1,99*
COC(=O)[C@]12C[C@H](CC(=O)NCCc3ccccc3OC)C(=O)N(CCC3=CCCCC3)C1=C[C@H](C(C)(C)C)O[C@@H]2C,-4,x,x,x,x,x
COc1ccc(OC)c2cc3ccccc3cc12,-3,104*,x,x,x,x
CN(C)c1ccc(/C=C(\NC(=O)c2ccccc2)C(=O)NCCCN2CCOCC2)cc1,-3,2,10,-33,4,98*
Cc1cccc(-c2cnc(C(O)Cc3ccccc3)[nH]2)c1 (configuration not stated),2,1,x,x,x,x
Cc1nc(N)sc1-c1csc(Nc2cccc(O)c2)n1,2,-7,31*,-25,-3,47
c1nc2nc3c(c(N4CCCC4)n2n1)CCCC3,-6,x,x,x,x,x
COc1ccccc1-c1nc(C(=O)NCC2CCCO2)cc2c1[nH]c1ccccc12 (configuration not stated),x,0,-6,13,0,98*
O=C(O)/C=C/C(=O)Nc1ccc(C(=O)c2ccccc2)cc1,3,1,-1,9,2,1
C=CCCC1CN(Cc2ccc(OC)cc2)S(=O)(=O)c2c(NCc3cc(OC)c(OC)c(OC)c3)cccc2O1 (configuration not stated),-2,x,x,x,x,x
O=C(NCc1ccccn1)c1cc2n(n1)C(C(F)(F)F)CC(c1ccco1)N2 (configuration not stated),-2,3,31*,-10,-4,0
Oc1ccccc1C=NNc1nc2ccccc2s1,-2,-1,x,x,x,x
O=c1oc2c3c4c(cc2s1)CCCN4CCC3,2,0,13,4,-2,99*
Cc1cc(=O)n2[nH]c(-c3ccc(F)cc3)cc2n1,6,0,8,-1,-1,-5
CCOC(=O)c1ccc(NC(=O)CSc2nccn2C)cc1,-1,-3,2,-4,-1,99*
Cc1cnc(=O)[nH]c1SCc1ccc(C(F)(F)F)cc1,-2,4,-3,6,-2,x
CCCCOc1ccc(C(=O)n2ccc3ccc(-c4ccc5ccn(Cc6ccc(OC)cc6)c5c4)cc32)cc1,-3,x,x,x,x,x
NS(=O)(=O)c1ccc(NC(=O)CSc2nnc(NC3CC3)s2)cc1,0,4,x,x,0,x
CCc1ccc2c(c1)Sc1ccccc1CC2N1CCN(C)CC1 (configuration not stated),-6,58*,x,-5,-4,-9
CCN(CC)C(=O)c1ccc(C(CCOC(=O)Oc2ccccc2)c2ccc(OC)cc2)cc1 (configuration not stated),0,x,x,x,x,x
O=C(Nc1cccc(S(=O)(=O)N2CCCC2)c1)c1cccc(S(=O)(=O)N2CCOCC2)c1,-3,-4,x,x,1,97*
Cc1c(CCC(=O)O)c(=O)oc2cc3occ(-c4ccc(Cl)cc4)c3cc12,-2,-6,-2,-10,-3,8
COc1ccc(N2CCN(CCNS(=O)(=O)c3ccccc3[N+](=O)[O-])CC2)cc1,-1,x,x,x,x,x

# Screening results as filed in PubChem BioAssay.
